Drawing on PubChem BioAssay (NCI), this text covers growth inhibition for 20 compounds.

Test [1] in a line: NCI Yeast Anticancer Drug Screen. Data for the rad50 strain (AID 155).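 Also: 0% = growth of vehicle-only cultures of the same strain.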 As to conditions: S. cerevisiae rad50 strain growth inhibition, hits give high values; at 50.0 µM unless noted. Summed up: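 Yeast carrying a defined DNA repair defect were exposed to test compounds, and growth was compared with vehicle-treated controls to give percent inhibition.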
Test [2] in a line: NCI Yeast Anticancer Drug Screen. Data for the mec2-1 strain (AID 157). As to conditions: S. cerevisiae mec2-1 strain, hits give high values; at 50.0 µM unless noted. The gist of the method:
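Strain: mec2-1 (DNA repair/cell cycle alteration). Compound exposure, then growth measured; inhibition expressed relative to vehicle.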

Test [3] can be described thus: NCI Yeast Anticancer Drug Screen. Data for the sgs1 mgt1 strain (AID 161).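 Also: 0% = growth of cultures given vehicle only.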 The settings on record: S. cerevisiae sgs1 mgt1 strain, hits give high values; at 50.0 µM unless noted. The gist of the method:
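Test agents were incubated with a DNA-repair-mutant yeast strain. Growth was then read and compared against vehicle-treated controls.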

A short description of test [4]: NCI Yeast Anticancer Drug Screen. Data for the cln2 rad14 strain (AID 165).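 Also: 0% = growth equal to vehicle treated cultures.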 The settings on record: S. cerevisiae cln2 rad14 strain, hits give high values; at 50.0 µM unless noted. The gist of the method: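 Compounds are applied to the cln2 rad14 yeast strain, and growth is then compared with that of vehicle-treated cultures to give inhibition.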
Test [5] can be described thus: NCI Yeast Anticancer Drug Screen. Data for the bub3 strain (AID 167). The settings on record: S. cerevisiae bub3 mutant strain, hits give high values; at 50.0 µM unless noted. The gist of the method:
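Compounds were applied to a genetically altered yeast strain carrying a cell-cycle control defect. Growth inhibition was scored against vehicle-treated controls.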

The nature of test [6]: NCI Yeast Anticancer Drug Screen. Data for the mlh1 rad18 strain (AID 175). As to conditions: S. cerevisiae mlh1 rad18 strain growth inhibition, hits give high values; at 50.0 µM unless noted. Summed up:
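Read-out is yeast growth inhibition, calculated against vehicle-only controls. The compound was applied to a strain engineered with DNA damage repair alterations.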

Several values for one entry are separate records, joined by “and”; a condition that tells them apart may be missing. Equal entries are not always repeated. This is part of a sample that, as a whole, favours compounds with a hit. Of some 79,000 tested, about 15% had one in any assay. A number with no mark means an inactive call. Activity calls are given as the source filed them. Rule as the data show it: active = growth inhibition above about 70%; inactive = the rest.

Regarding `C=C[C@@]1(C)C=C2CC[C@@H]3[C@](C)(CCC[C@@]3(C)C(=O)O)[C@H]2CC1`, the growth inhibition in test [1] is 67.5%; in test [2], 37.8%; in test [3], 31.3%; in test [4], 52.1%; in test [5] it was 35.1%; in test [6] it was 55.2%.

`C=C1C[C@@H](O)C[C@@]2(C)C[C@@H]3OC(=O)C(=C)[C@@H]3C[C@H]12`: the growth inhibition in test [1] was -5.9%; in test [2] it was -3%; in test [3], 16.2%; in test [4] it was 14.2%; in test [5], -16.6%; in test [6], 19.9%.

As for `[S-]c1n[n+](-c2ccccc2)cs1`, the growth inhibition in test [1] is 2.95%; in test [2], 2.1%; in test [3], 0.15%; in test [4] it was -5.25%; in test [5] it was -23%; in test [6], 3.1%.

For the compound `CCCCCCCCCCCCCCCC[N+](C)(C)CC#N`, the growth inhibition in test [1] was 99.4% (active); in test [2], 99.3% (active); in test [3], 99.2% (active); in test [4], 99% (active); in test [5] it was 99.2% (active); in test [6], 99.5% (active).

Consider `c1nc2nc(N3CCOCC3)nc(N3CCOCC3)c2[nH]1`, for which the growth inhibition in test [1] was 11.8%; in test [2], -0.8%; in test [3], 23.9%; in test [4], 8.45%; in test [5], -17.9%; in test [6], 8.7%.

In the case of `CC12CC[C@H](O)C(C)(C)[C@H]1CC[C@](C)(O)C2COc1ccc2ccc(=O)oc2c1` (stereo not given in full), the growth inhibition is 86.3% (active) in test [1]; 75.2% (active) in test [2]; 85.6% (active) in test [3]; 37.1% in test [4]; 76.3% (active) in test [5]; 77.1% (active) in test [6].

Turning to `CN(Cc1ccc2nc(N)nc(N)c2c1)c1ccc(C(=O)NC(CCC(=O)O)C(=O)O)cc1` (stereo not given), the growth inhibition in test [1] is 65.3%; in test [2] it was 88.8% (active); in test [3] it was 77.8% (active); in test [4] it was 4.7%; in test [5], -24.5%; in test [6], 33.3%.

Consider `CC1(C)OC(=O)C(=Cc2ccc3c(c2)OCO3)C(=O)O1`, for which the growth inhibition in test [1] was 16.1%; in test [2] it was 4.25%; in test [3], -3.65%; in test [4] it was 19%; in test [5], -8%; in test [6], 5.1%.

Regarding `COc1ccc(C)cc1Sc1ccc([N+](=O)[O-])cc1C`, the growth inhibition in test [1] was 0.65%; in test [2] it was -17.9%; in test [3], -8.35%; in test [4], -19.2%; in test [5], 8.95%; in test [6], -19.2%.

Take `Nc1ncnc2c1nc(Cl)n2C1OC2COP(=O)(O)OC2C1O` (stereo not given): the growth inhibition was -15.9% and -13.3% in test [1]; -8.05% and 3.45% in test [2]; -20.7% and -0.55% in test [3]; -9.25% and -40.8% in test [4]; -27.1% and -41.8% in test [5]; -13.8% and -10.6% in test [6].

As for `COc1ccc(C2c3c(ccc4ccccc34)Oc3ccc4ccccc4c32)cc1`, the growth inhibition is -8.05% in test [1]; -23.6% in test [2]; 7.5% in test [3]; 6.85% in test [4]; 2.85% in test [5]; -8.45% in test [6].

For `CC1C(c2ccccc2)OCCN1CN1C(=O)c2ccccc2C1=O` (stereo not given), the growth inhibition in test [1] was 10.8%; in test [2], 17.4%; in test [3], 12.4%; in test [4], 21.8%; in test [5], 17.1%; in test [6] it was -3.6%.

As for `CCN(CC)CCN=c1nc(/C=C\C=C\NN(C)C(=S)SC)c(C)nn1C`, the growth inhibition in test [1] is -49.7%; in test [2] it was -7.95%; in test [3] it was -15%; in test [4], -12.3%; in test [5] it was -1.05%; in test [6], -12.8%.

Consider `CCOC(=O)C1Oc2ccc([N+](=O)[O-])cc2C1(C)O` (stereo not given), for which the growth inhibition in test [1] was -1.15%; in test [2], 0.75%; in test [3], -6.85%; in test [4], 22.6%; in test [5], 1.85%; in test [6], -4.45%.

Take `CN=C1CC2c3cc(OC)c(OC)cc3CCN2C2=C1C(=O)CC(C)(C)C2` (stereo not given): the growth inhibition in test [1] is 17.1%; in test [2] it was 18.5%; in test [3] it was 15.1%; in test [4], -19%; in test [5] it was 36.4%; in test [6], 16.6%.

As for `CCCCOC(=O)c1cccc(C)c1`, the growth inhibition in test [1] is -3%; in test [2], 4.4%; in test [3], -4.35%; in test [4] it was -38.1%; in test [5] it was 2.6%; in test [6], -0.9%.

For `CCCCCCCCCCCC(=O)OC(COCCC(C)C)COCCC(C)C`, the growth inhibition in test [1] was -2.9%; in test [2] it was -5.05%; in test [3], -3.15%; in test [4], -12.1%; in test [5], -11.9%; in test [6], 12.1%.

Take `O=C(Nc1cc(Cl)c(Cl)cc1Cl)C(=O)C(C(=O)c1ccc(Cl)c(Cl)c1)C1OC(=O)c2ccccc21` (stereo not given): the growth inhibition in test [1] is 19.4%; in test [2], 8.55%; in test [3], 0.55%; in test [4] it was 27%; in test [5], 4.05%; in test [6] it was 22.6%.

On to `Cc1cc(O)c(C)cc1O`, for which the growth inhibition is 16.1% in test [1]; 5.5% in test [2]; -2.85% in test [3]; 6.5% in test [4]; -7.95% in test [5]; 21.6% in test [6].

For `CN(Cc1cc(Br)cc(Br)c1O)Cc1c(O)ccc2ccccc12`, the growth inhibition is 98.8% (active) in test [1]; 98.8% (active) in test [2]; 98.8% (active) in test [3]; 97.3% (active) in test [4]; 98.2% (active) in test [5]; 98.8% (active) in test [6].
